Test results published in ChEMBL document CHEMBL3988442, “University of Dundee, Small-Polar-MMV Screening Library” (2021).
For some assays here: Measured potencies and affinities stand elsewhere.

Tests used:
Set-up in all cases: scale not given: direction of the effect not stated beside the values
[1] = molecular target: Protein translocase subunit SecA (Escherichia coli (strain K12)) (UniProt P10408); assay: Assay to Identify E. coli SecA ATPase Inhibitors; format: functional; settings: 30 µM
[2] = molecular target: T1, Ubiquitin-activating enzyme e1, putative (Leishmania donovani (strain BPK282A1)) (UniProt E9BSI1); assay: Leishmania donovani Ubiquitin Activating Enzyme (LdE1); format: functional; settings: 30 µM
T1 sequence (whole entry): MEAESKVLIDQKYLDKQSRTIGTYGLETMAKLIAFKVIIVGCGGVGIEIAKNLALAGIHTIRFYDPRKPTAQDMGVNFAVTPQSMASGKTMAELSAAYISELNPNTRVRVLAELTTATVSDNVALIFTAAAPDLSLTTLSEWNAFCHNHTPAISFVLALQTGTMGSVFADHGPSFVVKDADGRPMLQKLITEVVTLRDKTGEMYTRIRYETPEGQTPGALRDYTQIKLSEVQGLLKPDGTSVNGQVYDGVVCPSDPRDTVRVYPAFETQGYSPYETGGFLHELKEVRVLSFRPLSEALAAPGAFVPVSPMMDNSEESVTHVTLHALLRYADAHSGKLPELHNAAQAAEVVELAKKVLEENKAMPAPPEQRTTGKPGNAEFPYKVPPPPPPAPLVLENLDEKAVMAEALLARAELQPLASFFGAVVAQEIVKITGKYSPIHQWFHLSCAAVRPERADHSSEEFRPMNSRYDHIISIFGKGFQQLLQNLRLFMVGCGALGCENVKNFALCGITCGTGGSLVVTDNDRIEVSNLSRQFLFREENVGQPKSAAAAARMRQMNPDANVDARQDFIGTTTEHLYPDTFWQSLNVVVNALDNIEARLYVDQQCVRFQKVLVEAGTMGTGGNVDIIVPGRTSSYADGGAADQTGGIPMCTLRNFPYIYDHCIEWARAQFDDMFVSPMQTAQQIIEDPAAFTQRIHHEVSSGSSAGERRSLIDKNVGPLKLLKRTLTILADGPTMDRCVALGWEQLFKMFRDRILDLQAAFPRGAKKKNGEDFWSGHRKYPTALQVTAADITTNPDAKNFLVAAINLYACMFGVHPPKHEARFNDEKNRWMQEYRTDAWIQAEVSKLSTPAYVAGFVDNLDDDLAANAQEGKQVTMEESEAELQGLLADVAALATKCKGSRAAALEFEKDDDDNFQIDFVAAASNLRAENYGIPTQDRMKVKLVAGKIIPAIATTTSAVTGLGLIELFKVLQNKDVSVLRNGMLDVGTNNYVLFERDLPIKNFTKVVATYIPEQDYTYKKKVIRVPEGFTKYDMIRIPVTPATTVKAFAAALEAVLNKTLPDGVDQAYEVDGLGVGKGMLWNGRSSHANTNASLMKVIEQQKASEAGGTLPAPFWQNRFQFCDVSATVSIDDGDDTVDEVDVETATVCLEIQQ

[3] = molecular target: AMP-activated protein kinase, AMPK (Homo sapiens) (UniProt P54646+O43741+P54619+Q9UGJ0+Q9Y478+Q13131+Q9UGI9); assay: AMP-dependent Kinase enzyme assay. An in vitro enzyme assay that detects ADP turnover that is directly proportional to AMPK activity. This uses naive AMPK that is activated during the assay with MK-8722; format: functional; settings: 30 µM
[4] = molecular target: Sialic acid-binding Ig-like lectin 9 (Homo sapiens) (UniProt Q9Y336); assay: Hs-Siglec9 ALPHAscreen SOP 20170721; settings: 10 µM
[5] = system: Trypanosoma cruzi; assay: Trypanosoma cruzi phosphomannomutase and mannose-1-phosphate guanylyltransferase assay; format: functional; settings: 10 µM
[6] = molecular target: T2, Arginase-2, mitochondrial (Homo sapiens) (UniProt P78540); assay: in vitro enzyme assay to detect the production of urea directly proportional to the activity of Arginase II; format: functional; settings: 33.3 µM; also: in the data most compounds retested in dose-response had high values
T2 sequence (whole entry): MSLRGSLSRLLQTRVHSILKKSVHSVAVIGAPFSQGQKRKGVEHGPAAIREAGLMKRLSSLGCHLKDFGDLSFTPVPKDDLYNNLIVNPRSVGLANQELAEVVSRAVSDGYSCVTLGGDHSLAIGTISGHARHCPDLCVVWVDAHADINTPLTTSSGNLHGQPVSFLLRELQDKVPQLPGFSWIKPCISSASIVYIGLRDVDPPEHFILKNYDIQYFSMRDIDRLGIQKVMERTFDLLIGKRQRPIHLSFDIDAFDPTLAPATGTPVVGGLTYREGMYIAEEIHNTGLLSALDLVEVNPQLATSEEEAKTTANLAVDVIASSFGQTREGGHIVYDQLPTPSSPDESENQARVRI

[7] = molecular target: T3, Proteasome subunit beta (Trypanosoma cruzi) (UniProt O96673); assay: Trypanosoma cruzi proteasome chymotrypsin-like activity (TcProtChymo) assay.; also: in the data most compounds retested in dose-response had high values; format: functional; settings: 9.37 µM
T3 sequence (whole entry): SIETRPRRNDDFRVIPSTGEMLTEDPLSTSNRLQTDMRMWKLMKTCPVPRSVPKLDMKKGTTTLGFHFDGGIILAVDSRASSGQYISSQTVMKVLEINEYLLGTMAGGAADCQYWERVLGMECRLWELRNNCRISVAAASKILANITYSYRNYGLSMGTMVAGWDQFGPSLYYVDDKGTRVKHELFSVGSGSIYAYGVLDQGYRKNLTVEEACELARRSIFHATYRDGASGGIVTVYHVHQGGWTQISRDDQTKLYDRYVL

[8] = organism: Homo sapiens; assay: To identify inhibition of the IFN signalling (Jak-Stat) pathway via expression of an eGFP reporter gene under the control of an IFN-stimulated response element (ISRE) containing MxA promoter.; format: functional; settings: 30 µM
[9] = molecular target: T4, Tyrosyl-tRNA synthetase, putative (Trypanosoma cruzi (strain CL Brener)) (UniProt Q4DSP6); assay: Trypanosoma cruzi tyrosyl tRNA synthetase (TcYRS) _High Tyrosine SOP; format: functional; settings: 30 µM; also: in the data most compounds retested in dose-response had high values
T4 sequence (whole entry): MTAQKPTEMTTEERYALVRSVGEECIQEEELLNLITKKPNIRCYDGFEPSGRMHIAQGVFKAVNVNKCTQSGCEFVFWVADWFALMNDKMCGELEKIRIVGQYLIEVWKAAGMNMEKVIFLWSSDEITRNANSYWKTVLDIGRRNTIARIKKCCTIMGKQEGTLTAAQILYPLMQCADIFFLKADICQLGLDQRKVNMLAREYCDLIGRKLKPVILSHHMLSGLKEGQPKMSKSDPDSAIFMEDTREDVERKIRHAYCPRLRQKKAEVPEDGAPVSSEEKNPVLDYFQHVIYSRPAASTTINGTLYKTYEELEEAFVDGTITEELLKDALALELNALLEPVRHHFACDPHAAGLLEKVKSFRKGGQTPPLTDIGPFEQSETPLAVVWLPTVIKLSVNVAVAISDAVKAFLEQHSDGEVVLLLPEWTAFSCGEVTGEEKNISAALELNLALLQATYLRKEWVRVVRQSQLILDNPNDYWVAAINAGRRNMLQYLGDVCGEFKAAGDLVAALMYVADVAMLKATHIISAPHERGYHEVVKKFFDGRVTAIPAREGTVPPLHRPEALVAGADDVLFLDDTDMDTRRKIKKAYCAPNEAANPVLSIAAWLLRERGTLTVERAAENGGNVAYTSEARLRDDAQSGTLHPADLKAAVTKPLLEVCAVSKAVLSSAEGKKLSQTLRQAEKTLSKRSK

[10] = molecular target: T4, Tyrosyl-tRNA synthetase, putative (Trypanosoma cruzi (strain CL Brener)); assay: Trypanosoma cruzi tyrosyl tRNA synthetase (TcYRS) SOP; format: functional; settings: 30 µM
[11] = molecular target: Chromo domain-containing protein 1 (Saccharomyces cerevisiae (strain ATCC 204508 / S288c) (Baker's yeast)) (UniProt P32657); assay: ScCHD-1 Enzyme Inhibition Assay; format: functional; settings: 30 µM; also: in the data most compounds retested in dose-response had high values
Chain of Chromo domain-containing protein 1 (Saccharomyces cerevisiae (strain ATCC 204508 / S288c) (Baker's yeast)) (P32657 whole entry, the tested form may be a part): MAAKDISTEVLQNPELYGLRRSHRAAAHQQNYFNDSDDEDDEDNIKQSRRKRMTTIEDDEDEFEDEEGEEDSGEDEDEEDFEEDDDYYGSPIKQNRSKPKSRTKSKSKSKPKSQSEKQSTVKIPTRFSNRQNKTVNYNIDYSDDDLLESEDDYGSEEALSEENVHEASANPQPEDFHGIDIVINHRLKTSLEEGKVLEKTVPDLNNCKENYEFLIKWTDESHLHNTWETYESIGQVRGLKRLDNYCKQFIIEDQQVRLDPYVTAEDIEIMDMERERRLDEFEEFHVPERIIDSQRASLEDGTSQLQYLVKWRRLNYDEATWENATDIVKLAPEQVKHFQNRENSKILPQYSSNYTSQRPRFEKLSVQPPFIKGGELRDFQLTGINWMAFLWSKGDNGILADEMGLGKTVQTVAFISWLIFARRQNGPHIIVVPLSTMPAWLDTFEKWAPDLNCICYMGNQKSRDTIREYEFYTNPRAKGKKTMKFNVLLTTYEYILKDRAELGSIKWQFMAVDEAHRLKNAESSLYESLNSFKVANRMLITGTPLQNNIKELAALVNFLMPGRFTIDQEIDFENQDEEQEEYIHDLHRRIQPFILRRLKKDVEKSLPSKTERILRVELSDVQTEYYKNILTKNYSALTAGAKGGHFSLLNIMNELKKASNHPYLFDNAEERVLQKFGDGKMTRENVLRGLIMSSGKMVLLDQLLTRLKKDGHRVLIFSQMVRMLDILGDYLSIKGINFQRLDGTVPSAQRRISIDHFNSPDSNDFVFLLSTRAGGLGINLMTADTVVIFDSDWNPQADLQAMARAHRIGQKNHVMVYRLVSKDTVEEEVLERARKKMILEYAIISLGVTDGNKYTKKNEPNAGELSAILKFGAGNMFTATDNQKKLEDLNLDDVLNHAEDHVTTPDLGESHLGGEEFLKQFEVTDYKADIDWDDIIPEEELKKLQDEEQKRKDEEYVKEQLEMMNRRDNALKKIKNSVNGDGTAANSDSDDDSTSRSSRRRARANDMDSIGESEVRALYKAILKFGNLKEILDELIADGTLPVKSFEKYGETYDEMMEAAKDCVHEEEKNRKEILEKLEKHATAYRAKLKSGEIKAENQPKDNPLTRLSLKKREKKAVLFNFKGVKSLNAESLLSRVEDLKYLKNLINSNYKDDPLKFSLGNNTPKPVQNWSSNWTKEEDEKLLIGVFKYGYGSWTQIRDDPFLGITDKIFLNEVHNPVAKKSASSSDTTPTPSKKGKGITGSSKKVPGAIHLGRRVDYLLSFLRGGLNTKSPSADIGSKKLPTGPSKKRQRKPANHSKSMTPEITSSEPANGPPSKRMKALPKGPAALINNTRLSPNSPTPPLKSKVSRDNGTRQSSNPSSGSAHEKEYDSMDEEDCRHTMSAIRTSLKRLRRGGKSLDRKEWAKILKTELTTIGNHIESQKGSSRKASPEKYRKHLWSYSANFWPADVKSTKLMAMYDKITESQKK

Chain of Sialic acid-binding Ig-like lectin 9 (Homo sapiens) (Q9Y336 whole entry): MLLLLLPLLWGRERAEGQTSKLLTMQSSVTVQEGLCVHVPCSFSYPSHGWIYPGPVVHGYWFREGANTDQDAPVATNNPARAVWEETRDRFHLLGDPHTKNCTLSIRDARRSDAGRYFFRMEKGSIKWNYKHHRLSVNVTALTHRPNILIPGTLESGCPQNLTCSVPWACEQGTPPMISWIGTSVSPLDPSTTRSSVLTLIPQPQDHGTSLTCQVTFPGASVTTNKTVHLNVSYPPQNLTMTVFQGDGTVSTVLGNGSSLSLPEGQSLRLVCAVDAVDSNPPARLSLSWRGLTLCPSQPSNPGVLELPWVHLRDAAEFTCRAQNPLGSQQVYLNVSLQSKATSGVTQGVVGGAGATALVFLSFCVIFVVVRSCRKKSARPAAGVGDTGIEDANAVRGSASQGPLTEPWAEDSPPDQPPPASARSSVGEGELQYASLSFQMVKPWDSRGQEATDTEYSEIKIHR
Chain of Protein translocase subunit SecA (Escherichia coli (strain K12)) (P10408 whole entry): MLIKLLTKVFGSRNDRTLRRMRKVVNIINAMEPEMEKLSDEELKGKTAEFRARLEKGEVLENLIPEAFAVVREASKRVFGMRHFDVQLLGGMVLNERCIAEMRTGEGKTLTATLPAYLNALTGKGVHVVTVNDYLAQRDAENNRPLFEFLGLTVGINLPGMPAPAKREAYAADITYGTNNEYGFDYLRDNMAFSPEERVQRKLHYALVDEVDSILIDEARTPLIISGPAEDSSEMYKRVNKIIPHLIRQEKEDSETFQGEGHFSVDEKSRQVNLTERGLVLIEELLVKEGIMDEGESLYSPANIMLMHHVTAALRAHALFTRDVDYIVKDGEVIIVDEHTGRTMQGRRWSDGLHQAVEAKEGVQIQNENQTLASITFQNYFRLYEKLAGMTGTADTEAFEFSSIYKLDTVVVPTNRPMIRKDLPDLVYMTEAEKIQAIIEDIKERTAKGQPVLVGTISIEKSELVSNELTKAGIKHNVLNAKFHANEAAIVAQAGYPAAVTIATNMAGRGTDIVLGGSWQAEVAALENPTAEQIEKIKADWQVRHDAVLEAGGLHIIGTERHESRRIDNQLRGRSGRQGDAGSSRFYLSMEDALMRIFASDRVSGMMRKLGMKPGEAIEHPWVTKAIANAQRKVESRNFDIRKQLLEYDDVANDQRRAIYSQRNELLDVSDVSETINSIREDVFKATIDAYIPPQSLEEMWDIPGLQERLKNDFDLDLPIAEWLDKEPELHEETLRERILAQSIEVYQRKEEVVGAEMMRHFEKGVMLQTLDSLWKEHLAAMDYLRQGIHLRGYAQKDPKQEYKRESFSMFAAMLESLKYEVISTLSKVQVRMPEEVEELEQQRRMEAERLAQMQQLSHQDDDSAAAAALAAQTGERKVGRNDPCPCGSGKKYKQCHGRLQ

| Compound | Percent Effect [1] | Percent Effect [2] | Percent Effect [3] | Percent Effect [4] | Percent Effect [5] | Percent Effect [6] | Percent Effect [7] | Percent Effect [8] | Percent Effect [9] | Percent Effect [10] | Percent Effect [11] |
| --- | --- | --- | --- | --- | --- | --- | --- | --- | --- | --- | --- |
| CCS(=O)(=O)N1CCC[C@]2(C(=O)N(C)C)CN(c3ncccn3)C[C@@H]2C1 | 2.18% | 10.7% | 3.9% | 3.64% | 0.193% | -53.9% | 7.52% | -10.8% | 3.12% | 22.5% | -10.2% |
| CCc1nccn1C1CCCN(C(=O)Cc2n[nH]c3ccccc23)C1 (configuration not stated) | -3.99% | 3.8% | 8.48% | 8.66% | -4.62% | 3.66% | -0.858% | 1.26% | 2.08% | 15.2% | -2.38% |
| Cc1nccn1C1CCCN(C(=O)c2ccc3c(c2)NC(=O)CO3)C1 (configuration not stated) | -3.38% | 2.7% | -9.28% | -2.15% | 4.43% | -1.2% | 14.1% | -3.11% | 6.4% | 16.1% | -9.9% |
| CC(=O)N1CCCN(Cc2csc(-c3ncccn3)n2)CC1 | -0.976% | 13.2% | -3.37% | -1% | -3.02% | 3.55% | 20.4% | 12% | 6.38% | 18.2% | -3.23% |
| CCOCC(=O)N1CCC(Oc2ccc(Cl)cn2)CC1 | -0.654% | 7.79% | 2.32% | 8.91% | -0.888% | 4.52% | 25.9% | 21.4% | 8.47% | 8.97% | -8.06% |
| Cn1c(C(F)(F)F)nn(CCNC(=O)NCc2ccccc2)c1=O | -6.75% | 0% | -5.98% | 26.1% | 7.25% | 15% | 1.6% | 8.74% | 4.3% | 12.5% | -7.03% |
| CCOc1ccccc1-c1noc(CN2CCCC(O)C2)n1 (configuration not stated) | -8.22% | 0% | -0.175% | -2.29% | 7.54% | -1.47% | 1.54% | -2.84% | 0.952% | 7.06% | -13.3% |
| CC(C)CCC(C)NC(=O)c1ccc(OCC(N)=O)cc1 (configuration not stated) | 0.307% | 10.8% | -4.08% | 5.06% | -2.7% | -1.43% | 10.5% | 11.1% | 5.82% | 12.2% | -4.44% |
| CC(C)Cc1noc(CN2CCN(C(=O)c3ccco3)CC2)n1 | 1.31% | 2.74% | 2.5% | 1.08% | 3.17% | 0% | 8.99% | 5.51% | 5.21% | 8.64% | -2.76% |
| COCC1c2c(cnn2CC2CC2)CCN1Cc1ccc(OC)cc1 (configuration not stated) | 0.566% | -5.33% | -0.782% | 3.28% | -0.772% | -53.2% | 9.23% | 91.4% | -4.17% | 2.5% | -3.58% |
| CCc1nc(C2CCCN2Cc2nc3ccccc3o2)no1 (configuration not stated) | -0.183% | 2.6% | 6.37% | 9.09% | 1.67% | 2.74% | 2.67% | -1.25% | -2.86% | 0% | 2.53% |
| CN(Cc1cccs1)C(=O)CN1CCCC1Cn1cncn1 (configuration not stated) | -1.48% | 10.4% | -63.7% | 2.24% | -1.08% | -5.52% | 20.3% | -3.55% | 7.53% | 13.6% | -2.25% |
| Cn1ncc2c1NC(=O)CC2c1ccccc1Cl (configuration not stated) | -6.92% | 10.5% | 5.36% | 7.02% | 3.6% | -5.92% | 6.62% | 16.4% | 1.06% | 5.2% | -0.659% |
| CCOc1cc(/C=C/c2ncc(C(=O)O)s2)cc(Cl)c1OC | -1.71% | 8.86% | 6.6% | 1.04% | -7.28% | -4.52% | 12.3% | 10.1% | 0% | 7.59% | -21.1% |
| O=C(CCc1cccc(F)c1F)N1CCN(Cc2ccco2)CC1 | 0.132% | 2.7% | -1.7% | 9.76% | 3.48% | 0.476% | 10.3% | 0.925% | 0.529% | -2.44% | -2.5% |
| COc1ccccc1C(O)CNCc1c(C(C)C)nn(C)c1N(C)C (configuration not stated) | -5.07% | 15.6% | -1.45% | 1.4% | 1.31% | 1.07% | 4.9% | -5.4% | 11.7% | 14.6% | -10.1% |
| COCC(=O)N1CCC(c2cccc(Cc3ccc(F)cc3)n2)CC1 | 0.623% | 9.46% | 7.38% | -1.91% | -6.13% | 3.94% | 5.15% | 22.7% | 2.15% | 11.7% | -12.4% |
| CC(=O)c1cccc(NC(=O)CN2CCCCC2C2OCCO2)c1 (configuration not stated) | -5.29% | 5.41% | 1.19% | -1.14% | -2.54% | 5% | 8.37% | -2.75% | 5.94% | 11% | -4.75% |
| COc1cccc(S(=O)(=O)CCN2CCCCC2)c1 | -3.72% | 8% | -7.74% | 6.82% | -5.94% | 1.56% | 22% | 20% | 2.73% | 8.64% | -9.16% |
| COc1cccc(N2CCN(CC(O)c3cc(C)ccc3C)CC2)c1 (configuration not stated) | -1.87% | 10.5% | -6.71% | -9.14% | -8.67% | 2.37% | 18.5% | -5.38% | 7.45% | 7.79% | -5.09% |
| CC(C(=O)NCCN1CCCCCC1)n1cncn1 (configuration not stated) | -5.19% | 13.2% | -5.03% | 2.07% | 4.76% | 1.8% | 3.98% | -5.88% | 4.43% | 13.6% | -5.88% |
| O=C(C1CC=CC1)N1C[C@@H]2[C@@H](C1)OCC(=O)N2Cc1cccnc1 | -2.28% | -2.6% | 12.1% | 3.67% | 0.888% | -3.23% | 0.87% | 15% | 2.12% | 6.41% | -4.72% |
